Where “and” joins values, the source holds several entries; their conditions need not be identical. Equal entries are not always repeated. Records with an inconclusive call do not appear. More than one record can exist for a structure, and the calls need not agree. Calls of active or inactive are those of the source. Rule for the calls, unless noted: active = hit-call score of the fitted dose curve at least 0.9, where 1 is the maximum; inconclusive = response in the unintended direction; inactive = score below 0.9.
test system: not listed separately; assay: CCTE_Shafer_MEA_dev_per_network_spike_spike_percent: CCTE's Neural Network Formation Assay for Percent of Spikes in a Network Spike, Shafer Lab (AID 2284054; active = hit-call score of the fitted dose curve at least 0.9, where 1 is the maximum; inactive = score below 0.9)
Summary of the method: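 Read-out: percent of spikes falling in a 0.05 s window at network-spike peak, from spontaneous MEA recordings on days 5, 7, 9 and 12; trapezoidal AUC; loss of signal versus DMSO. Rat cortical cultures, compound present throughout.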

Compound	AC50	outcome
Clc1ccc(C(c2ccccc2Cl)C(Cl)(Cl)Cl)cc1 (stereo unspecified)	0.708 µM (active)	–
CO/C=C(/C(=O)OC)c1ccccc1COc1cccc(C(F)(F)F)n1	245 nM (active) and 751 nM (active)	–
O=C(O)C(F)(F)C(F)(F)C(F)(F)C(F)(F)C(F)(F)F	–	inactive
CCC(C)(c1ccc(O)cc1)c1ccc(O)cc1	–	inactive
CCOP(=S)(OCC)SCSC(C)(C)C	23.1 µM (active) and 28.7 µM (active)	–
c1cc2ccc3cccc4ccc(c1)c2c34	–	inactive
O=S(=O)(O)C(F)(F)C(F)(F)C(F)(F)C(F)(F)C(F)(F)C(F)(F)F	–	inactive
ClC1=C(Cl)[C@]2(Cl)[C@@H]3[C@@H](Cl)[C@H]4O[C@H]4[C@@H]3C1(Cl)C2(Cl)Cl	26.1 µM (active)	–
C=CC(N)=O	–	inactive
COc1ccc(O)c(C(C)(C)C)c1	–	inactive
O=C(O)C(F)(F)C(F)(F)C(F)(F)C(F)(F)C(F)(F)C(F)(F)C(F)(F)C(F)(F)F	–	inactive
ClC1=C(Cl)[C@]2(Cl)[C@@H]3[C@H]4C[C@H]([C@@H]5O[C@H]45)[C@@H]3[C@@]1(Cl)C2(Cl)Cl	–	inactive
Oc1ccc(C(c2ccc(O)cc2)(C(F)(F)F)C(F)(F)F)cc1	–	inactive
ClC1=C(Cl)[C@]2(Cl)[C@@H]3[C@@H]4C[C@@H]([C@H]5O[C@@H]45)[C@@H]3[C@@]1(Cl)C2(Cl)Cl	15 µM (active)	–
NS(=O)(=O)C(F)(F)C(F)(F)C(F)(F)C(F)(F)C(F)(F)C(F)(F)C(F)(F)C(F)(F)F	4.59 µM (active)	inactive
O=S(=O)(O)C(F)(F)C(F)(F)C(F)(F)C(F)(F)F	–	inactive
ClC(Cl)=C(c1ccc(Cl)cc1)c1ccc(Cl)cc1	3.83 µM (active)	–

test system: DIO3 (gene 1735); assay: CCTE_GLTED_hDIO3: CCTE's human Deiodinase 3 (DIO3) Inhibition Assay, Great Lakes Toxicology and Ecology Division (GLTED) Lab (AID 2284055);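 note: potency is for inhibition seen as loss of released iodide signal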
Summary of the method: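 Inhibition is read as reduced iodide release, measured spectrophotometrically by the Sandell-Kolthoff cerium/arsenic reaction. Adenovirus-expressed human DIO3 enzyme is exposed to chemical for 3 h, n=3 plates. Iodinated chemicals, nitrite, iron or thiocyanate may interfere.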

Compound	AC50
CCCCCCCCCC[N+](C)(C)CCCCCCCCCC	3.56 µM (active)
O=C(O)C(F)(F)C(F)(F)C(F)(F)C(F)(F)C(F)(F)C(F)(F)C(F)(F)C(F)(F)C(F)(F)F	89.4 µM (active) and 74.2 µM (active)
CCCCCCCCCc1ccc(O)cc1	17.4 µM (active)
CC#Cc1cc(C)nc(Nc2ccccc2)n1	3.73 µM (active)
Clc1ccc(C(Cl)(Cl)Cl)cc1	73.1 µM (active)
Oc1ccc(C(c2ccc(O)cc2)(C(F)(F)F)C(F)(F)F)cc1	136 µM (active)

test system: not listed separately; assay: CCTE_Shafer_MEA_dev_LDH: CCTE's Lactate Dehydrogenase Assay for Cytotoxicity in the Neural Network Formation Assay, Shafer Lab (AID 2284068);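 note: exposure for twelve days from plating with re-dosing on DIV 5 and 9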
Summary of the method: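 Cytotoxicity companion to network-formation recordings: rat cortical neurons received compound over 12 days of development, re-dosed at DIV 5 and 9 feeds. Viability was inferred from LDH enzyme activity relative to DMSO.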

Compound	AC50	outcome
Clc1ccc(C(c2ccccc2Cl)C(Cl)(Cl)Cl)cc1 (stereo unspecified)	2.38 µM (active)	–
CO/C=C(/C(=O)OC)c1ccccc1COc1cccc(C(F)(F)F)n1	122 nM (active) and 665 nM (active)	–
O=C(O)C(F)(F)C(F)(F)C(F)(F)C(F)(F)C(F)(F)F	–	inactive
CCOP(=S)(OCC)SCSC(C)(C)C	15.1 µM (active) and 29.5 µM (active)	–
c1cc2ccc3cccc4ccc(c1)c2c34	–	inactive
O=S(=O)(O)C(F)(F)C(F)(F)C(F)(F)C(F)(F)C(F)(F)C(F)(F)F	–	inactive
ClC1=C(Cl)[C@]2(Cl)[C@@H]3[C@@H](Cl)[C@H]4O[C@H]4[C@@H]3C1(Cl)C2(Cl)Cl	22.5 µM (active)	–
C=CC(N)=O	–	inactive
COc1ccc(O)c(C(C)(C)C)c1	–	inactive
O=C(O)C(F)(F)C(F)(F)C(F)(F)C(F)(F)C(F)(F)C(F)(F)C(F)(F)C(F)(F)F	–	inactive
ClC1=C(Cl)[C@]2(Cl)[C@@H]3[C@H]4C[C@H]([C@@H]5O[C@H]45)[C@@H]3[C@@]1(Cl)C2(Cl)Cl	–	inactive
Oc1ccc(C(c2ccc(O)cc2)(C(F)(F)F)C(F)(F)F)cc1	10 µM (active) and 13.1 µM (active)	–
ClC1=C(Cl)[C@]2(Cl)[C@@H]3[C@@H]4C[C@@H]([C@H]5O[C@@H]45)[C@@H]3[C@@]1(Cl)C2(Cl)Cl	11.3 µM (active)	–
NS(=O)(=O)C(F)(F)C(F)(F)C(F)(F)C(F)(F)C(F)(F)C(F)(F)C(F)(F)C(F)(F)F	27.6 µM (active) and 23.6 µM (active)	–
O=S(=O)(O)C(F)(F)C(F)(F)C(F)(F)C(F)(F)F	–	inactive
ClC(Cl)=C(c1ccc(Cl)cc1)c1ccc(Cl)cc1	5.14 µM (active)	–

test system: not listed separately; assay: CCTE_Shafer_MEA_acute_AB: CCTE's Alamar Blue Assay for Cytotoxicity in the Neural Acute Assay, Shafer Lab (AID 2284069);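 note: active compounds lower the viability signal compared with DMSO wells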
Summary of the method: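 Metabolic activity in chemically exposed rat cortical neurons (MEA cultures, day 13/15 post-plating) measured via CellTiter Blue resazurin reduction, 544/590 nm fluorescence; fitted relative to DMSO, with signal loss indicating reduced viability.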

Compound	outcome	AC50
CO/C=C(/C(=O)OC)c1ccccc1COc1cccc(C(F)(F)F)n1	inactive	–
CCC(C)(CC)c1cc(NC(=O)c2c(OC)cccc2OC)on1	inactive	–
CCCCCCCCCC[N+](C)(C)CCCCCCCCCC	–	20 µM (active)
O=C(O)C(F)(F)C(F)(F)C(F)(F)C(F)(F)C(F)(F)F	inactive	–
CCC(C)(c1ccc(O)cc1)c1ccc(O)cc1	inactive	–
CC(c1ccc(O)cc1)(c1ccc(O)cc1)c1ccc(O)cc1	inactive	–
CCCCCCCCCc1ccc(O)cc1	inactive	–
CC#Cc1cc(C)nc(Nc2ccccc2)n1	inactive	–
ClC1=C(Cl)[C@]2(Cl)[C@@H]3[C@@H](Cl)[C@H]4O[C@H]4[C@@H]3C1(Cl)C2(Cl)Cl	inactive	–
COS(=O)(=O)OC	inactive	–
Clc1ccc(C(Cl)(Cl)Cl)cc1	inactive	–
CCCN(CCC)N=O	inactive	–
C=CC(N)=O	inactive	–
COc1ccc(O)c(C(C)(C)C)c1	inactive	–
CN(C)CCO	inactive	–
ClC1=C(Cl)[C@]2(Cl)[C@@H]3[C@H]4C[C@H]([C@@H]5O[C@H]45)[C@@H]3[C@@]1(Cl)C2(Cl)Cl	inactive	–
O=C(NC(=O)c1c(F)cccc1F)Nc1cc(Cl)c(OC(F)(F)C(F)F)c(Cl)c1	inactive	–
Oc1ccc(C(c2ccc(O)cc2)(C(F)(F)F)C(F)(F)F)cc1	inactive	–
ClC1=C(Cl)[C@]2(Cl)[C@@H]3[C@@H]4C[C@@H]([C@H]5O[C@@H]45)[C@@H]3[C@@]1(Cl)C2(Cl)Cl	inactive	–
ClC(Cl)=C(c1ccc(Cl)cc1)c1ccc(Cl)cc1	inactive	–
CCSC(=O)N(CC)C1CCCCC1	inactive	–
